This is an account of results in PubChem BioAssay.

Assay [1] is described as follows: P. berghei load reduction in hepatocytes – cell-based, HepG2, luciferase luminescence, HepG2 viability, primary screen (AID 624349; in the data active = parasite load remaining mostly below about 12%, no sharp cut-off; inactive = mostly above about 10%;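 also: 100% = mean of DMSO negative control wells on the same plate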). To be noted: P. berghei liver stage in HepG2, luciferase luminescence, concentration not given here; parasite load remaining: stronger effect = lower value; viability: measured here: HepG2 viability without parasites.
Assay [2] is described as follows: Wnt pathway potentiators raising nuclear beta-catenin – imaging, WNT3A-conditioned medium, mouse C2C12, NPC library, primary screen (AID 1117326; in the data active = nuclear beta-catenin stimulation mostly above about 4.2%, no sharp cut-off; inactive = mostly below about 10%). To be noted: stronger effect = higher value.
A short description of assay [3]: stimulators of insulin release from INS-1E, primary screen, cell-based, 5 mM glucose, NPC library (AID 1117329;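 active = compound raises insulin release from rat beta cells at 5 mM glucose, no numeric limit stated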). To be noted: rat INS-1E insulin secretion, at 10 µM, stronger effect = higher value.
Assay [4] can be described thus: growth inhibition of GSK3B-pretreated HCT116 cells – cell-based, CellTiter-Glo, 0.2 to 20 µM (AID 1117336;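 active = compounds lowering colon cancer cell viability after pretreatment blocking the GSK3B kinase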). To be noted: HCT116 viability after GSK3B inhibitor, at 20 µM, stronger effect = higher value. (In general: In ATP-based viability assays light output follows the ATP content of the culture.)
Assay [5] in a line: inhibition of endothelial tube formation, primary screen, imaging, VEGF stimulated, CD31 staining, tube area, NPC library (AID 1117340;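 active = compound that reduces growth-factor-driven endothelial tube area in a mixed cell culture, no cutoff stated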). To be noted: VEGF-stimulated ADSC/ECFC co-culture, at 10 µM, stronger effect = higher value.
Assay [6] in a line: GLP1 release stimulators, primary, NCI-H716, NPC library (AID 1117341;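 active = compound raises GLP1 secretion from the human gut endocrine cells, with no numeric limit stated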). To be noted: NCI-H716 cells, at 10 µM, stronger effect = higher value.
Assay [7] in a line: HCT116 colon cancer cell growth inhibition, primary screen, CellTiter-Glo luminescence, NPC library (AID 1117342;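 active = compounds that lower survival of HCT116 colon cancer cells in the luminescence readout, no numeric limit stated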). To be noted: at 20 µM (top of the series).
A short description of assay [8]: reduced SW480 viability measured with CellTiter-Glo, NPC library, primary (AID 1117343;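 active = compounds that lower viability of the colon cancer cells in the luminescence readout, with no numeric limit stated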). To be noted: CellTiter-Glo luminescence; at 20 µM (top of the series) unless noted.
The nature of assay [9]: NPC library primary testing for decreased DLD-1 cell viability via CellTiter-Glo (AID 1117346;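 active = compounds that lower survival of DLD-1 colon cancer cells in the luminescence readout, no cutoff given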). To be noted: DLD-1 viability, CellTiter-Glo luminescence; at 20 µM (top of the series).
Assay [10] in a line: viability loss in pontine glioma line – cell-based, SU-DIPG-IV, MIPE4.0, CellTiter-Glo, qHTS, dose response (AID 1347063).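 Also: compound exposure lasted 48 hours before the viability readout.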 To be noted: CellTiter-Glo ATP luminescence.
The nature of assay [11]: viability loss in pontine glioma line – cell-based, SU-DIPG-XXV, MIPE5.0, CellTiter-Glo, qHTS, dose response (AID 1347065; cut-off not given, nearly all actives have AC50 up to about 26 µM;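 also: cells exposed to compound for 48 hours before ATP readout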). To be noted: CellTiter-Glo ATP luminescence.
Assay [12] in a line: JHH-DIPG-1 glioma cell viability, MIPE5.0 library, CellTiter-Glo luminescence, qHTS (AID 1347067; cut-off not given, nearly all actives have AC50 up to about 26 µM;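 also: cells exposed to compound for 48 hours before readout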). To be noted: JHH-DIPG-1 glioma viability, CellTiter-Glo ATP luminescence.
Assay [13] in a line: growth inhibition of DIPG cells – cell-based, MIPE5.0 library, qHTS (AID 1347068; cut-off not given, nearly all actives have IC50 up to about 30 µM). To be noted: SU-DIPG-XXV viability.
A short description of assay [14]: viability loss with induced miR-34 in A549 – imaging, A549 dox-inducible miR-34, nuclei and caspase counts, primary screen (AID 1347080;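 active = compounds whose cell count with miR-34 switched on is under 0.7 times the count with it off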). To be noted: A549 miR-34 inducible, Hoechst nuclei count, 48 h.
The nature of assay [15]: MELAS cybrid and Rieske KO viability enhancers – cell-based, MELAS cybrids, Rieske KO mouse fibroblasts, CellTiter-Glo, primary screen (AID 1508586;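 active = mean z-score across replicates of 1.96 or higher in either the MELAS or the Rieske mutant cell line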;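 also: z relative to plate mean and SD of compound and empty wells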). To be noted: low glucose.
The nature of assay [16]: galactose survival enhancers in mitochondrial complex I cybrids – cell-based, galactose medium, ATP luminescence, primary screen (AID 1645843;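 active = z-score of at least 1.8 in each of two replicates, scored against plate mean and spread of sample wells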;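 also: positive z means more ATP and so rescue of galactose-driven cybrid death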). To be noted: complex I mutant cybrid cells, 72 h, stronger effect = higher value.
Assay [17] in a line: growth inhibition of DIPG cells – cell-based, MIPE4.0 library, CellTiter-Glo luminescence, qHTS (AID 1347066).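 Also: cells exposed to compound for 48 hours before readout.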 To be noted: SU-DIPG-VI viability, CellTiter-Glo ATP luminescence.
The nature of assay [18]: viability loss in pontine glioma line – cell-based, JHH-DIPG-1, MIPE4.0, CellTiter-Glo, qHTS, dose response (AID 1347062; cut-off not given, nearly all actives have AC50 up to about 27 µM;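 as to AC50: cells exposed to compound for two days before readout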). To be noted: JHH-DIPG-1 viability, CellTiter-Glo ATP luminescence.
Setting [19] is: stronger effect = lower value, cell number ratio, induced over uninduced.
[20] abbreviates: measured here: relative caspase fold change +Dox/-Dox.
Setting [21] is: measured here: total cells with miR-34 induction, stronger effect = lower value.
Where [22] appears, read: measured here: total cells without miR-34 induction.
Setting [23] is: MELAS cybrid survival, CellTiter-Glo 48 h, stronger effect = higher value.
[24] abbreviates: Rieske KO mouse fibroblast survival, CellTiter-Glo 72 h.

SMILES strings stand for the structures. Values joined by “and” are separate entries in the source; they are usually repeats but may differ in a detail not shown here. Equal entries are not always repeated. Records with an inconclusive call do not appear. Active and inactive are the calls of the source. Unless noted, the limit is not given here; nearly all actives have AC50 up to about 30 µM.

For the compound `CCCS(=O)c1ccc2nc(NC(=O)OC)[nH]c2c1` (stereo not drawn), in assay [1], the parasite load remaining was 34.6% (inactive). Moreover, the viability in assay [1] was determined as 83%. Moreover, the nuclear beta-catenin stimulation in [2] (at 10 µM) is 4.7% (inactive); in [2] (stimulation, at 2 µM) it was -1.8%. Also, the insulin secretion stimulation in [3] is 0.2% (inactive). Further, in assay [4], the viability decrease is 71.2% (active). The tube area decrease in [5] is 20.1% (inactive). Also, the GLP1 secretion stimulation in assay [6] is 0.6% (inactive). Moreover, the inhibition of viability in [7] was 65.2% (active). Further, the viability decrease (inhibition) is 87.9% (active) in [8] and 29.6% (inactive) in assay [9]. In addition, the AC50 in assay [10] was 14.8 µM (active); in assay [11], 23.5 µM (active). The compound was classed as inactive in [12] and in assay [13]. The fold change in [14] (setting [19]) is 0.922 (inactive) and 0.972 (inactive); in assay [14] (setting [20]) it was 0.991 and 1.16. Further, the cell count in assay [14] (setting [21]) was 6780 and 6570; in [14] (setting [22]) it was 7350 and 6760. The z-score in assay [15] (setting [23]) is -0.274 (inactive) and -0.499 (inactive); in assay [15] (setting [24]), 0.419 and -0.334; in assay [16], 0.54 (inactive).
As for `O=C(O)c1cccc(-c2noc(-c3ccccc3F)n2)c1`, the nuclear beta-catenin stimulation is 2.5% (inactive) in assay [2] (at 10 µM) and 4.8% in assay [2] (stimulation, at 2 µM). Besides, the insulin secretion stimulation in assay [3] is 0% (inactive). The viability decrease in [4] is 8.8% (inactive). The tube area decrease in assay [5] was -5.7% (inactive). Also, in assay [6], the GLP1 secretion stimulation was 2.2% (inactive). Besides, the inhibition of viability in [7] is 15.5% (inactive). Moreover, the figures for the viability decrease (inhibition) in [8] and in [9] were 2.3% (inactive) and -11% (inactive), respectively. The compound was called inactive in assay [10], in assay [17] and in [13]. Further, the fold change was 0.927 (inactive) in [14] (setting [19]) and 0.71 in assay [14] (setting [20]). For the same compound, the cell count stood at 10200 in assay [14] (setting [21]) and 11000 in assay [14] (setting [22]). Further, the z-score in assay [15] (setting [23]) is -0.357 (inactive); in [15] (setting [24]), 0.633.
As to `CCCCCCCCCCCCCCCCNc1ccc(C(=O)O)cc1`, the nuclear beta-catenin stimulation in [2] (at 10 µM) is 11.3% (inactive); in [2] (stimulation, at 2 µM), 1.2%. Moreover, the insulin secretion stimulation in assay [3] is 4.2% (inactive). In addition, the viability decrease in [4] was 68.9% (active). Moreover, the tube area decrease in [5] was 109% (active). Moreover, in [6], the GLP1 secretion stimulation is -2.9% (inactive). In addition, in [7], the inhibition of viability is 45% (inactive). The viability decrease (inhibition) in [8] is 72.6% (active); in [9] it was 61.9% (active). Further, the fold change in assay [14] (setting [19]) was 0.865 (inactive); in [14] (setting [20]), 0.501. The cell count in assay [14] (setting [21]) was 4330; in assay [14] (setting [22]) it was 5010.
Take `CCCCC(CC)COC(=O)C(C#N)=C(c1ccccc1)c1ccccc1` (stereo not drawn): the nuclear beta-catenin stimulation is -0.2% (inactive) in [2] (at 10 µM) and 0.7% in [2] (stimulation, at 2 µM). Moreover, in assay [3], the insulin secretion stimulation is -1.3% (inactive). Further, the viability decrease in [4] is 51.7% (active). Further, the tube area decrease in assay [5] was 19.7% (active). Also, the GLP1 secretion stimulation in [6] was -1.3% (inactive). Moreover, the inhibition of viability in assay [7] is 43.8% (inactive). The viability decrease (inhibition) in assay [8] was 28.2% (inactive); in [9], 56.9% (active). Besides, the call in assay [18], in assay [10], in assay [17] and in assay [13] was inactive.
In the case of `CCCCCCCCOc1ccccc1C(=O)Nc1ccc(C(=O)OCC[N+](C)(CC)CC)cc1`, the nuclear beta-catenin stimulation in [2] (at 10 µM) is 4.2% (inactive); in [2] (stimulation, at 2 µM), 0.1%. In addition, the insulin secretion stimulation in assay [3] was 15.7% (inactive). For the same compound, the viability decrease in [4] is 99.7% (active). Further, the tube area decrease in assay [5] was 101% (active). In assay [6], the GLP1 secretion stimulation is -3.3% (inactive). Also, the inhibition of viability in [7] is 98.4% (active). The viability decrease (inhibition) in [8] was 88.6% (active); in assay [9], 99% (active). Moreover, the AC50 is 23.5 µM (active) in assay [18] and 18.7 µM (active) in assay [10]. In addition, the fold change is 0.913 (inactive) in [14] (setting [19]) and 0.694 in [14] (setting [20]). Also, the results for the cell count in assay [14] (setting [21]) and in assay [14] (setting [22]) were 7980 and 8740, respectively. The figures for the z-score in [15] (setting [23]) and in assay [15] (setting [24]) were -0.155 (inactive) and -0.0436, respectively.

By viability is commonly meant the share of living cells, or the viability signal relative to a control. The term AC50 denotes the concentration at which the activity in the assay is half-maximal.
